In the supplement of paper PMC10849652:
Targets with a hit are over-represented here; the source holds about 7,900 in all. About 0.6% of all pairs of compound and target were hits.

Compound: CC1=C(C(CC(=O)N1)C2=CC=C(C=C2)C(F)(F)F)C(=O)NC3=C(C=C4C(=C3)C=NN4)F
Test: log2 fold change, soluble protein after heating vs DMSO (PISA); higher = thermal stabilisation; K562 cells, 10 uM, 30 min; active = over 0.2 and 3.5 SD of the protein, either way, in both replicates (recomputed)
Procedure, shortened: (§1)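 Soluble protein was defined as the supernatant after 21,000xg for 90 min. It came from K562 cells at 2×10^6 cells/mL given 10 μM compound for 30 min, heated in aliquots for 3 min across 48°C-58°C, pooled, and extracted in PBS with 0.5% NP-40 at 4°C, and was quantified by TMTpro 16plex LC-MS/MS with equalised channel sums. Thermal stability against control samples, from duplicates, is reported as log2 fold change.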

Sequence of UniProt Q14061 (Q14061 whole entry, looked up): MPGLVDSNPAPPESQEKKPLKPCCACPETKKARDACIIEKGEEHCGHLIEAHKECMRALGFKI
Sequence of UniProt P51790 (P51790 whole entry, looked up): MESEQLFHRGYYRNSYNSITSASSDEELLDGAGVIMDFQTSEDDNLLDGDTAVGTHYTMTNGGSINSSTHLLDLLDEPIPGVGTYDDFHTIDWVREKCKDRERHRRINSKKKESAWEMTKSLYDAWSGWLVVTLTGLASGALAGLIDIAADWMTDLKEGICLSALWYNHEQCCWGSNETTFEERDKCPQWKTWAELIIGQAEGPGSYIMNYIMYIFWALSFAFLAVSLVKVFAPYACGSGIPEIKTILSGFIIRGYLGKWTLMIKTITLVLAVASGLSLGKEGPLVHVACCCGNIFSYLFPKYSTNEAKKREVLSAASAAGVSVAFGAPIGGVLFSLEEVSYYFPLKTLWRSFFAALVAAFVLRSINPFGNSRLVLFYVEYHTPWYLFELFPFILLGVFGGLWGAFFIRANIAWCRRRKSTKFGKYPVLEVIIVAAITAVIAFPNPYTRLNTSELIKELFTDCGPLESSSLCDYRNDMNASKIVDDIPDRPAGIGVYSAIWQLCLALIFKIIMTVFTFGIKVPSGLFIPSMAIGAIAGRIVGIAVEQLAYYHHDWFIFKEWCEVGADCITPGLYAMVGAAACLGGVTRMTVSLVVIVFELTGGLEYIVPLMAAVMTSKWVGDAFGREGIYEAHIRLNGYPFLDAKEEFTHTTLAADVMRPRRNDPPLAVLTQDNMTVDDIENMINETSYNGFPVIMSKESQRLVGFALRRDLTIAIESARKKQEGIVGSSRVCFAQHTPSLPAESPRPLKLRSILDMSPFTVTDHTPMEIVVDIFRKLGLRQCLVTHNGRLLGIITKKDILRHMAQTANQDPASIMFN
Sequence of UniProt A8MTT3 (A8MTT3 whole entry, looked up): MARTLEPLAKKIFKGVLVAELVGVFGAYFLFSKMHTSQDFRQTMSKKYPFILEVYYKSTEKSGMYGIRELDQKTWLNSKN
Sequence of UniProt Q14677 (Q14677 whole entry, looked up): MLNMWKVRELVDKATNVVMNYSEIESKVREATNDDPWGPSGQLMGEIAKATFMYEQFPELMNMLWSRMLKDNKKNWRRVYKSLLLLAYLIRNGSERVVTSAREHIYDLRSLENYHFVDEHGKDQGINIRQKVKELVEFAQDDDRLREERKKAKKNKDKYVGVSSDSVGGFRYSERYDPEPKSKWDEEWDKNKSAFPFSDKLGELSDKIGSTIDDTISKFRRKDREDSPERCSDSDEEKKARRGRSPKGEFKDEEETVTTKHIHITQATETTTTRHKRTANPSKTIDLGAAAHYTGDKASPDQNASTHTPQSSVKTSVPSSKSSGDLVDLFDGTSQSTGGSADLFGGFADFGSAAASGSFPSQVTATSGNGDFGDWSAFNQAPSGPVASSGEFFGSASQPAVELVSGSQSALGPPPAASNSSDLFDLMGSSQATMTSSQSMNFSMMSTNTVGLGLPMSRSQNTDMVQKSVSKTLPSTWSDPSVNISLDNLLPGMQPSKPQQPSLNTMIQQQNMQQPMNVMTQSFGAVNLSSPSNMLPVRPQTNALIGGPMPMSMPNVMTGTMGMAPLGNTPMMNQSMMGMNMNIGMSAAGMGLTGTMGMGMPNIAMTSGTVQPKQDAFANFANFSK
Sequence of UniProt Q96KA5 (Q96KA5 whole entry, looked up): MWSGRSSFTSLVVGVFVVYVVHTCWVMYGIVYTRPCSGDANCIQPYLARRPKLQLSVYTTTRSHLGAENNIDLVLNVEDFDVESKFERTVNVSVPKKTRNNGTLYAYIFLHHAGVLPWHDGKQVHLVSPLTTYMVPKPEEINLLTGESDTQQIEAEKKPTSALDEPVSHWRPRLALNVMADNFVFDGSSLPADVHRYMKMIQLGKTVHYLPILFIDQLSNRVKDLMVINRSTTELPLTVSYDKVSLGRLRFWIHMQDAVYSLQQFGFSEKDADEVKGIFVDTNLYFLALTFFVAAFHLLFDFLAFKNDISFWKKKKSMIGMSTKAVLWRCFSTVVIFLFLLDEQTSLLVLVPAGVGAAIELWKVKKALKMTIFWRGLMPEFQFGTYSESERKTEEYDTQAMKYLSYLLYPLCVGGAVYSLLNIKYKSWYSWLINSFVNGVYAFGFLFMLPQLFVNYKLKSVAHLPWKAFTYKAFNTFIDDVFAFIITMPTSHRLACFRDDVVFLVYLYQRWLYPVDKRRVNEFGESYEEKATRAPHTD
Sequence of UniProt Q5BKX5 (Q5BKX5 whole entry, looked up): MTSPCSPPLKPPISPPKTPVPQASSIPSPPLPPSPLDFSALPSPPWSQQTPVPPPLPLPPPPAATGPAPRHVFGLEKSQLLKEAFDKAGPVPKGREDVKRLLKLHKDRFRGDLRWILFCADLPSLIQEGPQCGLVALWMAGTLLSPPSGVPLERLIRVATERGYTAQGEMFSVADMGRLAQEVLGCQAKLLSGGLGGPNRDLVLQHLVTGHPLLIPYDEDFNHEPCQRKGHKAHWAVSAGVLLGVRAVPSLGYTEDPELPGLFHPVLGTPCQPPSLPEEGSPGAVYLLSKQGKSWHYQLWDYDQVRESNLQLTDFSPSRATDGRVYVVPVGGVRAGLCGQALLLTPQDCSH
Sequence of UniProt P24311 (P24311 whole entry, looked up): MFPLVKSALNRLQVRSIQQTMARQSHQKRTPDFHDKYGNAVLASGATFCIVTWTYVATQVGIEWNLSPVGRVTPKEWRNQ
Sequence of UniProt Q00535 (Q00535 whole entry, looked up): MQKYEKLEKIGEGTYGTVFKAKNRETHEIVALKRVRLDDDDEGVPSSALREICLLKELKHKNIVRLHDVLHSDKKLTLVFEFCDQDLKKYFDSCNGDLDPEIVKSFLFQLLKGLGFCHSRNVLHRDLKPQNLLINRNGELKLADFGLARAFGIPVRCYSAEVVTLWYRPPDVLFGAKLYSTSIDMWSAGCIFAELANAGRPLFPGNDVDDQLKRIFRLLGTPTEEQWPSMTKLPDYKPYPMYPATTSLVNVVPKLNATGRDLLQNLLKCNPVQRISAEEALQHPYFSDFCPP
Sequence of UniProt Q69YH5 (Q69YH5 whole entry, looked up): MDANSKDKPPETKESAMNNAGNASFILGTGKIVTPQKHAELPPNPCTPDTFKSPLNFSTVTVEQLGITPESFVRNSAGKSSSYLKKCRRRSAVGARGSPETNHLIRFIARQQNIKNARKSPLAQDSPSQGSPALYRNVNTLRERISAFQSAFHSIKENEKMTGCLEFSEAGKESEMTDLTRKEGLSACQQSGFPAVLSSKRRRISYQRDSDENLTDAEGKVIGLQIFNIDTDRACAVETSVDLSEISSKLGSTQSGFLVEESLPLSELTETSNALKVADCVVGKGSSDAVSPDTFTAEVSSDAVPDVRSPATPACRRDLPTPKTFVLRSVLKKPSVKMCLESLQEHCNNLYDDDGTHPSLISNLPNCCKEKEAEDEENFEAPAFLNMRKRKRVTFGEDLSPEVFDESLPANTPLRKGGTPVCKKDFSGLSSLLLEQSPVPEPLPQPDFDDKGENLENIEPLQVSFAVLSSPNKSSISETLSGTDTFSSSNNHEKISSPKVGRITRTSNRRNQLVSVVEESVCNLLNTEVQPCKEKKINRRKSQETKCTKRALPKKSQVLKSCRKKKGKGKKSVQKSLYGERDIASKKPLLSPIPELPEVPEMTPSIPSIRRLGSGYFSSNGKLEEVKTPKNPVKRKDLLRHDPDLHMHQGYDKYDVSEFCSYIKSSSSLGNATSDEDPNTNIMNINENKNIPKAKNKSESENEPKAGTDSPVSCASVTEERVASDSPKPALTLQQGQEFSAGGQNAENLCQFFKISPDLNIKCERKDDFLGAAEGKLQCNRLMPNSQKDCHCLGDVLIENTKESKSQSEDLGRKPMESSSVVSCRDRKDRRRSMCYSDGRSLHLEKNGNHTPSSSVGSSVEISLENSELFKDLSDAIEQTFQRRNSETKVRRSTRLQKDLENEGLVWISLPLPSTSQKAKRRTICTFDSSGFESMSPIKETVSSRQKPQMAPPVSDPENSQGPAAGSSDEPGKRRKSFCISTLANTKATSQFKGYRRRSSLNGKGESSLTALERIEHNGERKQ
Sequence of UniProt P11802 (P11802 whole entry, looked up): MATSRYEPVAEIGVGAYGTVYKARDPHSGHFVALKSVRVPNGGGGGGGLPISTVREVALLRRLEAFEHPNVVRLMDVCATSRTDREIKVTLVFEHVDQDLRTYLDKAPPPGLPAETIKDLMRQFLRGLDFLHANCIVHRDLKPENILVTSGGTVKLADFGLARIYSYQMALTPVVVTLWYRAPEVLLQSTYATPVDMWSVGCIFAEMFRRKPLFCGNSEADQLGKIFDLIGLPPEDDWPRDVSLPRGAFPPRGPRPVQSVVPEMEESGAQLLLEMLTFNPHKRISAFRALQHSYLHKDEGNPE
Sequence of UniProt Q14746 (Q14746 whole entry, looked up): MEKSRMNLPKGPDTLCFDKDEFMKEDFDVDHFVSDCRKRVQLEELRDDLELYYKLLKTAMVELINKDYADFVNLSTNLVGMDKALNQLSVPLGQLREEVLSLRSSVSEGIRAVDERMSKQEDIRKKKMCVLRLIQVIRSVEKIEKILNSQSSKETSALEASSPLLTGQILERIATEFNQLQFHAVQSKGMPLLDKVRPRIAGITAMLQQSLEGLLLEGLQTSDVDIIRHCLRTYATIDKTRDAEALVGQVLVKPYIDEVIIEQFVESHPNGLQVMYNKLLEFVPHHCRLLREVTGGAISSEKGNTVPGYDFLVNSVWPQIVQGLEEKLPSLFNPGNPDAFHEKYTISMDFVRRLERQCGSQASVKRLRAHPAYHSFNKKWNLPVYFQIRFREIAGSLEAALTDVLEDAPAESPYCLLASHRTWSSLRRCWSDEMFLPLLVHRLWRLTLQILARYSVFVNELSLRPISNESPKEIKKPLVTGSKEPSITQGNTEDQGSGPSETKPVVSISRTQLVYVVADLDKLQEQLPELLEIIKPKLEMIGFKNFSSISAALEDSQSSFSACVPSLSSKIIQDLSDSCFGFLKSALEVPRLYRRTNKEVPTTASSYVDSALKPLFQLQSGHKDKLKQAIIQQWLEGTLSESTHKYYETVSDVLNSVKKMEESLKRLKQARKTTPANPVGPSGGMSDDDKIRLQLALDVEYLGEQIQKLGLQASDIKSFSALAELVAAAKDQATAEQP

Row | Target | log2 fold change
1 | CDC25B isoform 4 (UniProt P30305) | 0.155 (inactive)
2 | CDK4 (UniProt P11802) | -0.069 (inactive)
3 | CLCN3 (UniProt P51790) | -0.045 (inactive)
4 | CEBPZOS (UniProt A8MTT3) | 0.02 (inactive)
5 | COX17 (UniProt Q14061) | 0.241 (inactive)

Compound: CC1=C(C2=C(C=C1)C(=O)C3=CC=CC=C3N2CCCN)C
Test: as above
Procedure, shortened: as §1

Row | Target | log2 fold change
6 | CLUH, A0A494C0R8 | 0.046 (inactive)
7 | CLINT1 isoform 3 (UniProt Q14677) | 0.022 (inactive)
8 | CLPP (UniProt Q16740) | 0.079 (inactive)
9 | COX7B (UniProt P24311) | 0.266 (inactive)
10 | CLN5 (UniProt O75503) | -0.028 (inactive)
11 | CDK19 (UniProt Q9BWU1) | 0.119 (inactive)
12 | CAV2 (UniProt P51636) | 0.005 (inactive)
13 | CDK5 (UniProt Q00535) | 0.028 (inactive)
14 | CLTB (UniProt P09497) | -0.007 (inactive)
15 | COG2 (UniProt Q14746) | -0.108 (inactive)
16 | C15orf41 (UniProt Q9Y2V0) | -0.117 (inactive)
17 | CNOT4 isoform 9 (UniProt O95628) | 0.202 (inactive)
18 | C19orf54 (UniProt Q5BKX5) | -0.054 (inactive)
19 | CCND3 (UniProt P30281) | -0.088 (inactive)
20 | CDCA2 (UniProt Q69YH5) | -0.003 (inactive)
21 | CD84 (UniProt Q9UIB8) | 0.233 (inactive)
22 | CORO2A (UniProt Q92828) | 0.01 (inactive)
23 | CLUH (UniProt O75153) | 0.095 (inactive)
24 | CNN3 (UniProt Q15417) | 0.012 (inactive)
25 | CENPE (UniProt Q02224) | 0.101 (inactive)
26 | CCNDBP1 (UniProt O95273) | -0.166 (inactive)
27 | CLSPN (UniProt Q9HAW4) | -0.541 (active)
28 | CLPTM1L (UniProt Q96KA5) | 0.033 (inactive)
29 | CMTM3 (UniProt Q96MX0) | -0.062 (inactive)
30 | CLN8 (UniProt Q9UBY8) | 0.138 (inactive)
31 | CLCN3 (UniProt P51790) | -0.053 (inactive)
32 | CEBPZOS (UniProt A8MTT3) | 0 (inactive)
33 | COX17 (UniProt Q14061) | 0.086 (inactive)
